From PubChem BioAssay AID720504 (National Center for Advancing Translational Sciences (NCATS), 2013) come the findings set out here.

Among all 360,000 compounds or so, about 10,000 (2.8%) were called active. Another 4% or so got no clear call; they are omitted. Calls follow the shape of the dose curve; as a rule, active = well fitted inhibition curve with a large enough effect; inconclusive = small, poorly fitted or top-dose-only effect; inactive = flat fitted curve, though single readings scatter. The sample as a whole holds a higher share of actives than the screen did.
% is scaled to controls: 0 for no effect and ±100 for the full control effect; potency is read from the fitted curve at half-maximal effect.

The target in the assay is Serine/threonine-protein kinase PLK1 (Homo sapiens) (UniProt P53350). The assay can be described thus: qHTS for Inhibitors of PLK1-PDB (polo-like kinase 1 - polo-box domain): Primary Screen. Also: nearly all actives have a fitted effect of over 65% in size. As to max response, negative = inhibition: series mostly up to about 57 µM. The settings on record: Plk1 PBD binding of FITC phosphopeptide, fluorescence polarization.
Sequence of Serine/threonine-protein kinase PLK1 (Homo sapiens) (P53350 whole entry, looked up, the tested form may be a part): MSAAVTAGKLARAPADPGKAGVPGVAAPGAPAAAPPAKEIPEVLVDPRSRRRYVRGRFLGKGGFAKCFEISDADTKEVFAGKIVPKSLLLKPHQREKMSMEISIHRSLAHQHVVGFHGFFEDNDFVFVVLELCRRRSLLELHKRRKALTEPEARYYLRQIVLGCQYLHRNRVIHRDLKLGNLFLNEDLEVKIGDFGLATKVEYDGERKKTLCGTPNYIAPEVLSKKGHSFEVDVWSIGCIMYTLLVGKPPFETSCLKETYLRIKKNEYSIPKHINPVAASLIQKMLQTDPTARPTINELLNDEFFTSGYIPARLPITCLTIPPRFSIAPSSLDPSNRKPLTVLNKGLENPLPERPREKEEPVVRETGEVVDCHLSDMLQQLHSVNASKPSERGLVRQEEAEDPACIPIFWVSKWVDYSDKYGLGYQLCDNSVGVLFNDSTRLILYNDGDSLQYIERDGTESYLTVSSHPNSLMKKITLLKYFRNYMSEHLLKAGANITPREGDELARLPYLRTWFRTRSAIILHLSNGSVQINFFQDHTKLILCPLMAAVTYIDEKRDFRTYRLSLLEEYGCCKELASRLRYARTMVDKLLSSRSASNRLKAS
For the compound `COc1ccc(-c2nn(CCC#N)cc2C(=O)O)cc1`, the max response, negative = inhibition is -2.51% (inactive). `O=C1NC(=O)N(Cc2ccco2)C(=O)/C1=C\c1cccn1CCOc1ccccc1`: the Potency was 15 µM (active). As to `Cc1cc(=O)oc2c(C)c(OCC(=O)N3CCN(Cc4ccc5c(c4)OCO5)CC3)ccc12`, the max response, negative = inhibition was -7.37% (inactive).

`CCOc1ccc(C2SCC(=O)Nc3c2c(C)nn3C2CCOC(C)(C)C2)cc1` (stereo unspecified): the max response, negative = inhibition is -3.25% (inactive). On the same count and under the same terms, in the case of `CCOC(=O)c1cccc(C2=C(CNC(=O)c3ccncc3)[C@H]3CC[C@@H](C2)N3Cc2ccccc2)c1` it was -3.52% (inactive); in that of `COc1cc(C(=O)N2Cc3ccc(Br)cc3-n3nncc3C2)cc(OC)c1OC`, -10% (inactive); in that of `COC(=O)C1=C(c2ccc(OCc3ccccc3)cc2)C[C@@H]2CC[C@H]1N2C(=O)NCc1cccc(F)c1`, -7.41% (inactive). With `Cc1ccnc(-n2c(C)cc(/C=C3\C(=O)NC(=S)N(C)C3=O)c2C)c1`, the Potency is 2.38 µM (active). Turning to `CN1CCC(N(C)Cc2cccnc2)CC1`, the max response, negative = inhibition was -7.61% (inactive). `CC(=O)Nc1ccccc1C(=O)OCC(=O)c1cccc2ccccc12`: the max response, negative = inhibition was -5.92% (inactive).

As to `CC12CCC3C(CCC4CC(=O)CCC43C)C1CC(=NO)C2=O` (stereo unspecified), the max response, negative = inhibition is 6.72% (inactive). As for `COC(=O)C1=C(c2ccc(-c3ccccc3)c(F)c2)C[C@@H]2CC[C@H]1N2C(=O)NCc1ccc(F)cc1`, the max response, negative = inhibition was -10.9% (inactive). Still for that read-out and setting: in the case of `COc1ccccc1NC(=O)N1C[C@@H]2C[C@@H](C1)c1cccc(=O)n1C2` it was -7.73% (inactive).

Regarding `Cn1c(C(=O)N2CCC(C(=O)N3CCC4(CC3)OCCO4)CC2)cc2sccc21`, the max response, negative = inhibition was -6.93% (inactive). Same read-out and setting: in the case of `Cc1cc(C)c2c(c1)NP(=S)(c1ccccc1)N2` (stereo unspecified) it was -17.9% (inactive); in that of `CC(=NCC1CCCO1)c1c(O)n(-c2ccccc2)c(=O)[nH]c1=O` (stereo unspecified), -9.8% (inactive). With `C=CCN1C(=O)NC(=O)/C(=C/c2ccc(OCC(=O)Nc3ccc(C)cc3)cc2)C1=O`, the Potency was 8.44 µM (active). Regarding `O=C(O)CCn1cc(C=C2C(=O)NC(=S)NC2=O)c(-c2cccc(Br)c2)n1`, the Potency is 4.74 µM (active). With `C[N+]1(C)CCOC(O)(c2ccc(-c3ccc(C4(O)C[N+](C)(C)CCO4)cc3)cc2)C1` (stereo unspecified), the max response, negative = inhibition is -17.9% (inactive). As for `CCN(CC)C(=O)Oc1ccc(NC(=O)N2CCOCC2)cc1`, the max response, negative = inhibition is -7.81% (inactive). As to `COc1ccc(-c2nc(CS(=O)CC(=O)N3CCC4(CC3)OCCO4)c(C)o2)cc1` (stereo unspecified), the max response, negative = inhibition is -28% (inactive). For `O=c1[nH]c(=S)[nH]c(O)c1/C=C1\C=Nc2ccccc21`, the Potency was 1.19 µM (active).

`O=c1[nH]c2ccccc2n1C1CCN(C(c2ccccc2)c2nnnn2Cc2ccccc2)CC1` (stereo unspecified): the max response, negative = inhibition is 3.89% (inactive). Still for that read-out and setting: for `COc1ccc(-n2c(O)c(C(C)=Nc3ccc4c(c3)CCC4)c(=O)[nH]c2=O)cc1` the value was 2.28% (inactive). `COC(=O)N(c1ccc(OC)cc1)P1(=S)OCCC(C)O1` (stereo unspecified): the Potency was 2.67 µM (active). `O=C(NC(=S)N1C[C@H]2C[C@H](C1)c1cccc(=O)n1C2)c1ccc(F)cc1`: the max response, negative = inhibition was -8.97% (inactive). With `O=C(O)C1CSC(c2cccnc2)N1` (stereo unspecified), the max response, negative = inhibition was -10% (inactive). The same measure, in the same setting: in the case of `CCCC[N+]1(C)C2CC(OC(=O)C(CO)c3ccccc3)CC1C1OC12` (stereo unspecified) it was -0.372% (inactive). Consider `Cc1cccc(NC(=O)OC2CN3CCC2CC3)c1` (stereo unspecified), for which the max response, negative = inhibition is 3.5% (inactive). Consider `CC(=O)c1ccc(OC(NC(=O)Cc2ccccc2)C(Cl)(Cl)Cl)cc1` (stereo unspecified), for which the Potency was 13.4 µM (active). Same read-out and setting: for `CCOC(=O)[C@]12Cc3ccccc3[C@H]1N(C1CCCCC1)C(=O)c1cc(OC)ccc12` the value was 10.6 µM (active). `CCC(=O)c1ccc(OCC(=O)N2CCN(CC(=O)Nc3ccc(C)cc3)CC2)cc1`: the max response, negative = inhibition is -6.03% (inactive). On the same count and under the same terms, for `O=C(CCCn1c(=O)[nH]c2cc(Cl)ccc2c1=O)N1CCC2(CC1)OCCO2` the value was -6.33% (inactive); for `CC(=O)Cc1ccc(OC(C)C)cc1`, 1.86% (inactive); for `CN(C)CC1CCCCC1=O` (stereo unspecified), -3.76% (inactive). Take `NCCc1c[nH]c2ccc(O)cc12`: the max response, negative = inhibition was -10.9% (inactive). Consider `CCN(CC)C(=O)Oc1ccc(OC(=O)N(CC)CC)cc1`, for which the Potency was 16.8 µM (active). Turning to `CC=C(C)C(=O)OC1CCN2CC=C(COC(=O)C(O)(C(C)OC)C(C)(C)O)C12` (stereo unspecified), the max response, negative = inhibition is -10.3% (inactive). For `O=C(c1cc(S(=O)(=O)N2CCOCC2)ccc1F)N1CCC2(CC1)OCCO2`, the max response, negative = inhibition is -4.68% (inactive). For the compound `CCN(CC)C(=O)c1ccc(NC(=O)c2cc(-n3cnnc3)ccc2Cl)cc1`, the max response, negative = inhibition is -5.96% (inactive). Still for that read-out and setting: for `Nc1ccc([N+](=O)[O-])cc1` the value was -16% (inactive). Still for that read-out and setting: for `COc1ccc(NC(=O)N2Cc3ccccc3-n3nncc3C2)cc1` the value was -7.51% (inactive). As for `N=c1ccccn1Cc1ccccc1`, the max response, negative = inhibition was -5.72% (inactive). For the compound `C=C(C)C1(CCCC)C(=O)NC(=S)NC1=O`, the max response, negative = inhibition is 0.58% (inactive). Still for that read-out and setting: for `CC(C)c1ccc(OCC(=O)N2CCN(C)CC2)c(Br)c1` the value was -13.2% (inactive).

As to `O=C(COc1ccc2ccccc2c1)N1CCN(Cc2ccncc2)CC1`, the max response, negative = inhibition is -21.6% (inactive). On to `O=c1[nH]c2ccccc2n1C1CCN(C(c2ccnc3ccccc23)c2nnnn2Cc2ccccc2)CC1` (stereo unspecified), for which the max response, negative = inhibition is 3% (inactive). For `COc1cccc(N2C(=O)NC(=O)/C(=C\c3cn(C)c4ccccc34)C2=O)c1`, the Potency is 9.47 µM (active). Take `CC/C(=N\NC(=O)c1ccccc1O)c1c(O)n(Cc2ccccc2)c(=O)[nH]c1=O`: the Potency is 16.8 µM (active). For `CCc1nc2ccccc2c(=O)n1-c1cccc(OC)c1`, the max response, negative = inhibition was -4.27% (inactive). For `CCOP(=O)(OCC)C(NC(=O)c1ccc(OC)cc1)C(Cl)(Cl)Cl` (stereo unspecified), the max response, negative = inhibition was 1.87% (inactive).

Regarding `Cc1ccc2c(c1)=C/C(=C\c1c(O)[nH]c(=O)[nH]c1=O)C(=O)N=2`, the Potency is 11.9 µM (active).

As for `CCC(C)(O)C(=O)OC1C(=O)OC2CC3C(C)=CC(=O)C(O)C3(C)C3C4(O)OCC23C1C(C)C4O` (stereo unspecified), the max response, negative = inhibition is -4.99% (inactive). With `C[C@H]1CN([C@@H](C)CO)C(=O)CCCn2nncc2CO[C@H]1CN(C)C(=O)Oc1ccccc1`, the max response, negative = inhibition is -3.55% (inactive). Same read-out and setting: in the case of `O=C(NC(c1ccc(Cl)cc1)P(=O)(Oc1ccccc1)Oc1ccccc1)OCc1ccccc1` (stereo unspecified) it was 0.141% (inactive). For `O=C1NCN(c2ccccc2)C12CCN(C(c1cccs1)c1nnnn1C1CCCCC1)CC2` (stereo unspecified), the max response, negative = inhibition was -2.86% (inactive). The same measure, in the same setting: in the case of `CC(CC(C#N)(c1ccccc1)c1ccccc1)N1CCCCC1` (stereo unspecified) it was -6.42% (inactive); in that of `COC(=O)C[C@H]1CC[C@H]2NC[C@@H](O)COC[C@@H]2O1`, -11.8% (inactive). `CC(=NCc1ccc2c(c1)OCO2)c1c(O)[nH]c(=O)[nH]c1=O`: the max response, negative = inhibition is -14.7% (inactive).

`O=C(N/N=C/c1c(O)n(Cc2ccccc2)c(=O)[nH]c1=O)c1ccccc1`: the max response, negative = inhibition was -9.07% (inactive).

Turning to `O=c1c2ccccc2nc(-c2ccc(Cl)cc2Cl)n1-c1ccncc1`, the max response, negative = inhibition was -3.78% (inactive). On to `O=C(O)COc1ccccc1/C=C1\C(=O)NC(=O)N(CCC2=CCCCC2)C1=O`, for which the Potency is 11.9 µM (active). Take `CC1CCCN1CCC(C(N)=O)(c1ccccc1)c1ccccc1` (stereo unspecified): the max response, negative = inhibition was -4.65% (inactive). Still for that read-out and setting: in the case of `COc1ccccc1CN1CCN(C(=O)Cc2ccccc2)CC1` it was 3.36% (inactive).

With `O=c1c2ccccc2[nH]c(=S)n1-c1cccc(Cl)c1`, the max response, negative = inhibition is -18.6% (inactive). The same measure, in the same setting: in the case of `CCOP(=O)(OCC)C(NC(=O)NC)C(N)=O` (stereo unspecified) it was 0.136% (inactive); in that of `O=c1[nH]c(O)c(C=Nc2cc(F)cc(F)c2)c(=O)[nH]1`, -3.46% (inactive). Regarding `CC(C)(C)c1ccc(OC(=O)N2CCCCC2)cc1`, the Potency was 23.8 µM (active).

With `CCn1cc(CN2CCCC(C(=O)c3cccc(C(F)(F)F)c3)C2)cn1` (stereo unspecified), the max response, negative = inhibition was -6.76% (inactive). With `CCOc1ccc(CN(CCCl)CCCl)cc1C(=O)OC`, the Potency was 26.7 µM (active). For `c1cc2c(c(NC3=NCCCS3)c1)CCCC2`, the max response, negative = inhibition was -11.8% (inactive). Turning to `OC(CNC1CCCCC1)c1ccccc1` (stereo unspecified), the max response, negative = inhibition is -2.72% (inactive).

For the compound `C[C@]12CCCCC1=CC(=O)C1C2CC[C@@]2(C)C1C[C@@H](F)[C@@H]2O` (stereo partly specified), the max response, negative = inhibition is 2.07% (inactive). For `O=C1NC(=O)N(c2ccccc2)C(=O)/C1=C/c1ccc([N+](=O)[O-])s1`, the Potency was 2.67 µM (active).

For `C/C=C/CC1(CC)C(=O)NC(=S)NC1=O`, the max response, negative = inhibition is -7.94% (inactive). As for `CCOC(=O)C1CN(C)CCC1=O` (stereo unspecified), the max response, negative = inhibition is -5.51% (inactive).
